This is one part of a sample in which hits are shown more often than they occur.
L3MBTL1 inh: qHTS Assay for the Inhibitors of L3MBTL1; hit rate 0.66% among 230,000; Potency, µM (doses to about 57.1 µM), inactives show at the highest dose activity, negative = inhibition, most hits filed as inhibitors; AlphaScreen L3MBTL1–H3K9me1 peptide binding; Lethal(3)malignant brain tumor-like protein 1 (Homo sapiens), Q9Y468; further: nearly all actives have a fitted effect of over 60% in size
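L3MBTL1 50 nM + b-AHA-H3(1-15)K9me1 75 nM, 30 min RT; compound added, 30 min RT; streptavidin donor/Ni-chelate acceptor beads 10 ug/mL each final, 30 min RT dark; AlphaScreen read.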
BLM inh: qHTS Assay for Inhibitors of Bloom's syndrome helicase (BLM). AID 2528, 2010. recombinant BLM DNA unwinding, fluorescence dequenching. hit rate 0.2% among 350,000. Potency, µM (highest dose often 56.1 µM), for inactives: at the top dose activity change, negative = inhibition, most hits filed as inhibitors. RecQ-like DNA helicase BLM (Homo sapiens), P54132;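 further: plate controls were vehicle for no effect and no enzyme for full effect; nearly all actives have a fitted effect of over 35% in size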
JMJD2E inh: qHTS Assay for Inhibitors of Human Jumonji Domain Containing 2E (JMJD2E); Lysine-specific demethylase 4E (Homo sapiens), B2RXH2; JMJD2E catalytic domain, FDH-coupled NADH fluorescence (FDH is formaldehyde dehydrogenase); Potency, µM (doses to about 57.1 µM), for the others: at the highest dose activity change, negative = inhibition, usual class: inhibitors; hit rate 1.6% among 230,000; active means well fitted inhibition curve with a large enough effect, not every such curve was filed as active; inconclusive means small, poorly fitted or top-dose-only effect, or another doubt; inactive means no such curve, though single readings can be large or run the other way;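 further: 0% = wells with enzyme and -100% = buffer wells without enzyme; nearly all actives have a fitted effect of over 50% in size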
GCN5L2 inh: qHTS Assay for Inhibitors of GCN5L2; Potency, µM (doses to about 58.9 µM), for inactives: at the top dose activity change, negative = inhibition, usual class: inhibitors; GCN5L2 HAT assay, ThioGlo1 CoA-SH fluorescence; hit rate 0.21% among 390,000; Histone acetyltransferase KAT2A (Homo sapiens), Q92830
Target sequence (Q92830 whole entry, looked up): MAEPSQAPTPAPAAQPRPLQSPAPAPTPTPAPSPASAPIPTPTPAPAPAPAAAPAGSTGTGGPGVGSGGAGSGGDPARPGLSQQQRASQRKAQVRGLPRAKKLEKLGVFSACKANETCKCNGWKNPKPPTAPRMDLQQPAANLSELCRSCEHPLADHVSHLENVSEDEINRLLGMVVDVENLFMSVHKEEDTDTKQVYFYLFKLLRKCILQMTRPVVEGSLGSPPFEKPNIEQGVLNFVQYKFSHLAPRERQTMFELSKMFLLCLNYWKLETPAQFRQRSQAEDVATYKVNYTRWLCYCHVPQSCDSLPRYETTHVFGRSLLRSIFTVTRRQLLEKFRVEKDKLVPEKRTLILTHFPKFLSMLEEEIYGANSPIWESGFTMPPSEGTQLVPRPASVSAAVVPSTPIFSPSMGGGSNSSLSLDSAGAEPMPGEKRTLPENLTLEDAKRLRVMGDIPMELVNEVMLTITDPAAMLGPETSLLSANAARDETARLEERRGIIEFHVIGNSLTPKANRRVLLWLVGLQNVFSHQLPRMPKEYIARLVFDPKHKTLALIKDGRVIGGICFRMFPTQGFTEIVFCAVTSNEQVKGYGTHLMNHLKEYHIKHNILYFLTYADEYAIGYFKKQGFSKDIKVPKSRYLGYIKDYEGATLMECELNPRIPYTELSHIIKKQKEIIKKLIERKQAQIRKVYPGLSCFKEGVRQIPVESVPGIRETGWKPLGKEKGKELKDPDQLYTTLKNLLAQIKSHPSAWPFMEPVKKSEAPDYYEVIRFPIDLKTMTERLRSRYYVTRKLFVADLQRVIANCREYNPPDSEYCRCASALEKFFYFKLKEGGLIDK
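Free CoA generated was detected with ThioGlo1 (50uM) fluorescence at Ex340nm/Em540nm, read immediately and after 20 min at room temperature. Enzyme, 20 nM in HEPES pH 7.5 buffer, saw compounds 15 min before adding 75uM H3(1-25) peptide and 70uM acetyl-CoA.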
RECQ1 inh-1: qHTS Assay for Inhibitors of RecQ-Like Dna Helicase 1 (RECQ1) | RECQ1 DNA unwinding, red fluorescence kinetic read | Potency, µM (highest dose often 57.3 µM), without a hit: at the top dose activity, negative = inhibition, hits mostly inhibitors | hit rate 0.54% among 240,000;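 further: plate controls were vehicle for no effect and no enzyme for full effect; nearly all actives have a fitted effect of over 30% in size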
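50 nM RECQ1T1 preincubated 15 min with compound in Tris pH 8.0 buffer with MgCl2, DTT, Tween-20 and 2.5 ug/ml poly(dI-dC); started with 200 nM TAMRA/BHQ-2 forked duplex and 2 mM ATP. Unwinding read as fluorescence (525/598 nm), two reads 2 h apart.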
APE1 inh: qHTS Assay for Inhibitors of the Human Apurinic/apyrimidinic Endonuclease 1 (APE1); DNA repair nuclease/redox regulator APEX1 (Homo sapiens), P27695; recombinant APE1, TAMRA/BHQ-2 abasic DNA cleavage fluorescence; Potency, µM (titrated, usually from 65.8 µM), for the others: at the top dose activity change, negative = inhibition, hits mostly inhibitors; hit rate 0.35% among 350,000;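 further: plate controls were vehicle for no effect and reference inhibitor for full effect; nearly all actives have a fitted effect of over 55% in size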
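0.75 nM APE1 + cpd, 15 min RT; start w/ 50 nM TAMRA/BHQ-2 THF-abasic dsDNA; kinetic fluor 525/598 nm ×3 reads @60 s; Δ(read3−read1); normalized to DMSO and NSC13755 control wells.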
RECQ1 inh conf: Confirmation qHTS Assay for Inhibitors of RecQ-Like Dna Helicase 1 (RECQ1) | shares compounds with RECQ1 inh-1 | RECQ1 helicase DNA unwinding, fluorescence | Potency, µM (top dose mostly 229 µM), without a hit: at the top dose activity change, negative = inhibition, hits mostly inhibitors | hit rate 28% among 610 | AID 2708, 2010; further: nearly all actives have a fitted effect of over 45% in size
ADP FP counter: Counterscreen for RECQ1 Inhibitors: ADP Fluorescence Polarization Displacement Assay. hit rate 27% among 530. shares compounds with RECQ1 inh-1. ADP fluorescence polarization displacement counterscreen. Potency, µM (highest dose often 228 µM), for inactives: top-dose activity change, negative = inhibition, most hits filed as inhibitors; further: nearly all actives have a fitted effect of over 45% in size
RECQ1 inh-2: Confirmation qHTS Assay for Inhibitors of RecQ-Like Dna Helicase 1 (RECQ1) - Round 2 Cherry Picks. Potency, µM (titrated, usually from 119 µM), without a hit: top-dose activity, negative = inhibition, hits mostly inhibitors. hit rate 15% among 1,100. recombinant RECQ1 DNA unwinding, red fluorescence. shares compounds with RECQ1 inh-1; further: nearly all actives have a fitted effect of over 50% in size
Starred values were filed as active, the others as inactive; i = inactive; ? = inconclusive; . = not tested or not shown; ! = not confirmed by another sample; [ ] = another dose, or the depositor's remark. Unless noted, the call rests on the fitted dose curve; in most records, active means well fitted curve in the direction sought with a large enough effect; inconclusive means small, poorly fitted or top-dose-only effect, or another doubt; inactive means no such curve, though single readings can be large; an effect the other way counts as inactive or inconclusive. Unless noted, on the % scale 0 is the no-effect control and ±100 the full control effect; potency means the concentration at half of the fitted maximal effect.

SMILES | L3MBTL1 inh | BLM inh | JMJD2E inh | GCN5L2 inh | RECQ1 inh-1 | APE1 inh | RECQ1 inh-2 | others
CN1/C(=C\C(=O)COC(=O)c2ccc(O)c(O)c2)C(C)(C)c2ccccc21 | -27% | -27% | ? | -10% | 25µM* | 8% | 40µM*
CCNc1ccc(Br)cc(C(=O)/C=C/c2ccc(Cl)cc2)c1=O | -18% | -20% | 25µM* | -9% | 32µM* | 2% | -29%
O=C(N/N=C/c1ccc(O)c([N+](=O)[O-])c1)c1ccncc1 | . | -3% | -21% | -9% | i | 1% | .
CC1(C)CC2CC(C)(CN2S(=O)(=O)c2ccc(C(=O)Nc3cc(S(=O)(=O)N4CCOCC4)ccc3Cl)cc2)C1 (centres undefined) | 4% | -7% | -4% | -4% | -9% | ? | . | RECQ1 inh conf=0%;ADP FP counter=8%
CC1(C)CC(=O)C(C(c2ccc(F)cc2)C2C(=O)CC(C)(C)CC2=O)C(=O)C1 | 2% | -7% | 10% | -5% | -6% | 12% | .
O=C(NCCNCCO)C1(C(F)(F)F)C/C(=C\CCO)CCCO1 (centres undefined) | . | 0% | . | . | -2% | -2% | .
COCCNC(=O)C1(C(F)(F)F)C/C(=C\Cc2ccccc2)CCCO1 (centres undefined) | . | 1% | . | . | i | ? | .
CCC(C(=O)Nc1ccccc1OC)n1c(C(=O)OC)cc2ccsc21 (centres undefined) | -1% | -11% | 5% | 2% | 1.4µM* | -5% | -49% | RECQ1 inh conf=?;ADP FP counter=35%[91.9 µM]
COc1ccc(CCC(=O)Nc2ccc(C)c(S(=O)(=O)N(C)C)c2)cc1OC | 0% | 0% | 2% | -1% | -15% | 19% | .
Cc1cc2cc(CNC(=O)c3ccc(S(=O)(=O)N4CCCC4)cc3)ccc2n1C | -8% | -12% | ? | -28% | ? | -5% | -6%
O=C(O)Cc1cccc(OCCCN(Cc2cccc(C(F)(F)F)c2Cl)CC(c2ccccc2)c2ccccc2)c1 | . | ? | . | 11µM* | ? | -16% | 25µM*
CCN(C(=O)COC(=O)Cc1coc2cc(C)ccc12)c1c(N)n(Cc2ccccc2)c(=O)[nH]c1=O | -3% | . | . | -3% | . | 4% | .
NC(=O)C1CCN(c2nc(-c3ccccc3)cs2)CC1 | . | . | . | . | . | 2% | .
Cc1ccc(C)c(N2CCN(C(=O)CN3C(=S)NC(C)(C)CC3C)CC2)c1 (centres undefined) | 0% | -5% | -1% | -6% | -3% | 2% | .
COc1cccc(NC(=O)CSc2nnc(-c3ccco3)c(-c3ccco3)n2)c1 | . | -25% | . | ? | . | 7% | .
N#Cc1no[n+]([O-])c1-c1ccccc1 | . | . | . | . | . | 11% | .
Cc1ccc(-n2c(=O)c(C#N)cc3c(=O)n4ccccc4nc32)cc1 | -6% | -3% | ? | 30% | 35µM* | ? | 1%
CSc1nc2ccccc2cc1/C=C(\C#N)c1cccc(Cl)c1 | 12% | -3% | 2% | ? | 13µM* | 16% | -7%
CN(C(=O)c1ccc(NC(=O)Cc2cccc(NC(=O)C3CCN(C(=O)c4ccccc4)CC3)c2)cc1)C1CCCC1 | -4% | . | . | 0% | . | 15% | .
O=C(Cc1cnn(-c2ccccc2)c1)c1ccc(O)c(O)c1O | . | -10% | 13µM* | -7% | 3.2µM* | ? | . | RECQ1 inh conf=-2%[114 µM];ADP FP counter=30%[91.9 µM]
COC(=O)C1=CC(C(=O)c2cccs2)=NN(c2ccc(OC)cc2)C1C(=O)OC (centres undefined) | ? | -12% | 1% | -11% | ? | -5% | 79µM*
COc1ccc(N2CCN(C(CNS(C)(=O)=O)c3ccco3)CC2)cc1 (centres undefined) | -17% | -8% | -13% | -13% | 1% | -2% | .
CCCCCCNC(=O)c1c(O)c2ccccc2[nH]c1=O | 11% | -4% | -2% | -1% | i | -3% | .
COc1ccccc1NC(=S)NNC(=O)c1ccc(O)cc1 | . | 0% | 2% | -2% | -15% | 3% | .
Cn1c(SCC(=O)NCC2CCCO2)nnc1-c1ccco1 (centres undefined) | 4% | . | . | -3% | . | 22% | .
SMILES | L3MBTL1 inh | BLM inh | JMJD2E inh | GCN5L2 inh | RECQ1 inh-1 | APE1 inh | RECQ1 inh-2 | others
O=C(CSc1nnc(-c2ccccc2)o1)c1nnc(-c2ccccc2)o1 | -6% | -17% | ? | -13% | ? | 2% | -22%
COc1cccc2c1C(=O)c1c(O)c3c(c(O)c1C2=O)C[C@](O)(C(=O)CO)C[C@H]3O[C@@H]1C[C@H](N)[C@H](O)[C@H](C)O1 | . | ? | -9%[25.5 µM] | -6%[21.4 µM] | 8.9µM* | 11µM* | . | RECQ1 inh conf=63µM*;ADP FP counter=1.1µM*
CCN(CC)S(=O)(=O)c1ccc(C(=O)NC(=S)N(CCC#N)Cc2cccnc2)cc1 | 11% | 0% | -6% | -15% | -4% | 2% | . | RECQ1 inh conf=0%;ADP FP counter=1%
Cc1ccc(-c2nnc(Nc3ccc(C(N)=O)cc3)c3ccccc23)cc1S(N)(=O)=O | . | -5% | . | -3% | . | . | .
CCNc1ncc2nc(CCc3ccccc3)c(=O)n(-c3ccccc3)c2n1 | . | -8% | . | ? | -8% | -4% | .
CCn1c(SCC(=O)NCc2ccco2)nnc1-c1ccncc1 | -10% | -3% | 7% | 0% | -7% | -9% | .
COc1cc(OC)cc(C(=O)NCCNc2nc3cc(C)cc(C)c3cc2C#N)c1 | 5% | -2% | . | 1% | . | 1% | .
O=C(Nc1cccc(C(F)(F)F)c1)c1ccc2snnc2c1 | . | 0% | . | -3% | . | . | .
CCCCC1=CC2=C(c3ccco3)C(=O)C(C)(OC(=O)c3ccc(OC)cc3)C(=O)C2=CN1Cc1ccccc1 (centres undefined) | . | -3%[12.4 µM] | 16µM*! | -19% | ? | 7%[12.4 µM] | -9%

Screens as filed in PubChem.
